# Assay results reported in the supplement of paper PMC10338343.
# ± gives the standard deviation.
# Columns and labels:
# [1] = tested on: MILI (PIWIL2) piRISC loaded with piRNA #1 (26 nt); assay: pre-steady-state target cleavage rate (min^-1); guide: piRNA #1 5'p-UGAGGUAGUAGGUUGUAUAGUAUCCA; higher = faster piRNA-guided slicing of the target; conditions: auxiliary factor: 500 nM mouse GTSF1;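 also: 1 nM active piRISC with 0.1 nM target library at 33 °C single turnover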
# Outline: (§1)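 The pre-steady-state cleavage rate was calculated from a burst-and-steady-state fit. Data came from Cleave-'n-Seq, in which […] transcribed, DNA-blocked target RNA library was mixed with 1 nM active affinity-purified piRISC carrying one synthetic guide, with or without 500 nM GTSF1 partner protein, in HEPES–potassium acetate buffer at 33 °C for 0–8 or 0–960 min. Uncleaved targets were sequenced and normalised to depth and to weakly complementary targets, three trials were pooled, and k3 was capped at 0.0001 min^-1.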
# [2] = tested on: EfPiwi piRISC loaded with piRNA #1 (26 nt); assay: pre-steady-state target cleavage rate (min^-1); auxiliary factor: 500 nM Ephydatia muelleri Gtsf1; guide: piRNA #1 5'p-UGAGGUAGUAGGUUGUAUAGUAUCCA; MIWI and MILI are mouse PIWI proteins and EfPiwi is from a freshwater sponge; tags in brackets are library labels; higher = faster piRNA-guided slicing of the target
# Outline: as §1
Sequence,pre-steady-state target cleavage rate [1],pre-steady-state target cleavage rate [2]
GGAGUGGAUACAAUACAACCUACUACGUCA,0.0406 ± 0.0063,0.0038 ± 0.0016
GGAGACCAUACUAUACAACCUACUACACUCA,0.204 ± 0.027,0.00487 ± 0.0033
GGAGUGGAUACUACACAACCUACUACCUCA,0.175 ± 0.011,0.082 ± 0.029
GGAGACCAUCCUAUACAACCUACUACCUCA,0.16 ± 0.03,0.01 ± 0.006
GGAGAGCAUACUAUACAACGUACUACCUCA,0.0213 ± 0.003,0.00394 ± 0.0014
GGAGACCUAACUUUACAACCUACUACCUCA,0.109 ± 0.025,0.00631 ± 0.0034
GGAGACGAUACUAUACAUCCAACUACCUCA,0.00801 ± 0.0028,0.00562 ± 0.0029
GGAGAGGAUACUAUACAACCAACUACCACA,0.0058 ± 0.0018,0.00388 ± 0.0019
GGAGUGGAUACUAUACAAUCUACUACCUCA,0.127 ± 0.009,0.105 ± 0.038
GGAGUGGAUGCUAUACAACCUACUACCUCA,0.152 ± 0.022,0.0921 ± 0.046
GGAGACGAUACUAUAGUACCUACUACCUCA,0.193 ± 0.013,0.00438 ± 0.0021
GGAGAGGAUACUAUACAACCUACUACCAUCA,0.0616 ± 0.0087,0.00705 ± 0.0029
GGAGAGGAUACUAUACAUCCUACUACCACA,0.0843 ± 0.016,0.00374 ± 0.0014
GGAGACCUUACUAUACAACGUACUACCUCA,0.0177 ± 0.0026,0.00318 ± 0.0019
GGAGUGGAUACUAUAGAACCUACUACGUCA,0.0161 ± 0.0041,0.00205 ± 0.0016
GGAGACGAUACUAUACAACCUACUACAUCA,0.0978 ± 0.015,0.0059 ± 0.0024
GGAGACGAUACUAUACAUCCUACUACGUCA,0.213 ± 0.033,0.00318 ± 0.0012
GGAGACCAAACUAUACAACCUACAACCUCA,0.12 ± 0.035,0.008 ± 0.0041
GGAGACGAUACUAUACAACCUAGUACCACA,0.00571 ± 0.0053,0.00488 ± 0.0029
GGAGACGUUACUAUACAACCAACUACCUCA,0.0041 ± 0.002,0.00407 ± 0.0025

Sequence,pre-steady-state target cleavage rate [1],pre-steady-state target cleavage rate [2]
GGAGACCUUUCUAUACAACCUAGUACCUCA,0.0267 ± 0.0078,0.00465 ± 0.0038
GGAGAGGAUAGUAUACAACCUACUACCUGA,0.0327 ± 0.0082,0.00298 ± 0.0022
GGAGACGAUUCUAUAGAACCUACUACCUCA,0.172 ± 0.012,0.00226 ± 0.0018
GGAGAGGAUACUAUUCAACCUACAACCUCA,0.0909 ± 0.01,0.00238 ± 0.0017
GGAGAGGAUACUAUACAACCUCUACCUCA,0.0184 ± 0.0033,0.00619 ± 0.0034
GGAGACCUUUCUAUACAACCUACUACCUGA,0.0728 ± 0.013,0.0049 ± 0.0044
GGAGACGAAACUAAACAACCUACUACCUCA,0.145 ± 0.022,0.00324 ± 0.0032
GGAGACCUAUGAAAUACAACCUACUACCUCA,0.0221 ± 0.0062,0.00445 ± 0.0038
GGAGACGAUACUAUACUACCUACUUCCUCA,0.101 ± 0.016,0.00224 ± 0.0016
GGAGACGAUACUAUACAACCUCCUACCUCA,0.041 ± 0.0079,0.00579 ± 0.0016
GGAGACCUAAGUAUACAACCUACUACCUCA,0.0701 ± 0.0097,0.00697 ± 0.0037
GGAGAGCAUACUAUACAACCUACAACCUCA,0.133 ± 0.015,0.0026 ± 0.0017
GGAGAGGAUACUUUACAACCUACUACGUCA,0.0429 ± 0.0069,0.00296 ± 0.0023
GGAGACGAUUCUAUACAACCUACUAGCUCA,0.12 ± 0.013,0.00278 ± 0.0019
GGAGACGAAACUAUACAACCUACUAGCUCA,0.083 ± 0.025,0.00368 ± 0.0023
GGAGAGGAAACAAUACAACCUACUACCUCA,0.186 ± 0.018,0.00675 ± 0.004
GGAGAGGAUACUAUACAACCUACUACCUUCA,0.178 ± 0.016,0.104 ± 0.039
GGAGAGGAUACUAUACAACGUACUACCUCA,0.0143 ± 0.003,0.0053 ± 0.0021
GGAGAGGAUACUAUACAACCUACUACCUGA,0.0731 ± 0.011,0.00647 ± 0.0028
GGAGACGAUACUAUACUACCUACUACCUCA,0.2 ± 0.013,0.00925 ± 0.0032

Sequence,pre-steady-state target cleavage rate [1],pre-steady-state target cleavage rate [2]
GGAGACGAUACUAUACAACCUACUACUUCA,0.162 ± 0.013,0.00983 ± 0.0039
GGAGUGGAUACUAUACAACGCUACUACCUCA,0.0044 ± 0.0029,0.00636 ± 0.003
GGAGACCUAACUAUACAACCUACUACCUCA [g2:g21:cont:t1A],0.148 ± 0.032,0.013 ± 0.0043
GGAGUGGAUACUAUACAACCUACUAACCUCA,0.133 ± 0.014,0.00634 ± 0.0027
GGAGUGGUACUAUACAACCUACUACCUCA,0.148 ± 0.0098,0.00812 ± 0.0044
GGAGACGAUACUAUACAACCCACUACCUCA,0.0178 ± 0.0039,0.00638 ± 0.0022
GGAGUGGAUACUAUACAUCCUACUACCUGA,0.0983 ± 0.018,0.00497 ± 0.0018
GGAGAGGAUACUAUAGAACCUACUAGCUCA,0.00752 ± 0.0035,0.00254 ± 0.0018
GGAGAGGAUACUAUACAACCUACUACCGCA,0.0764 ± 0.015,0.00593 ± 0.0021
GGAGAGGAUACUAUACAACCUACCUACCUCA,0.142 ± 0.013,0.00412 ± 0.0014
GGAGUGGAUACAAUACAUCCUACUACCUCA,0.256 ± 0.016,0.00574 ± 0.0025
GGAGAGGAUACUAUACAACCUACAACCACA,0.00451 ± 0.0037,0.00436 ± 0.0017
GGAGACGAAUCUAUACAACCUACUACCUCA,0.146 ± 0.015,0.0517 ± 0.018
GGAGACGAUACUAUACAACUUACUACCUCA,0.0232 ± 0.0039,0.0183 ± 0.0077
GGAGACGAUACUAUAUAACCUACUACCUCA,0.205 ± 0.011,0.0091 ± 0.0042
GGAGACGAUUCUAUACAACCUAGUACCUCA,0.07 ± 0.011,0.00392 ± 0.0022
GGAGACCAUACUAUACAAGCUACUACCUGA,0.157 ± 0.019,0.00543 ± 0.0026
GGAGUCGAAACUAUACAACCUACUACCUCA,0.18 ± 0.019,0.0604 ± 0.021
GGAGACGCUACUAUACAACCUACUACCUCA,0.228 ± 0.019,0.163 ± 0.051
GGAGACGAUACUAUUCAACCUACUAGCUCA,0.0651 ± 0.01,0.0042 ± 0.002
